Assay results from publication PMC4336329 (PLoS ONE, 2015).
In all, about 310,000 compounds went through this assay and about 14,000 (4.5%) showed an effect of 50% or more. Effects have a minus sign here. Many of the other results were omitted from the sample, so strong results are more common in it than they were.

The compounds below were run against human ether-à-go-go-related gene (hERG) potassium channel (human, UniProt Q12809) (assay: primary screen, population patch clamp on CHO cells stably expressing hERG; higher = less effect of the substance).
Sequence of human ether-à-go-go-related gene (hERG) potassium channel (Q12809 whole entry, looked up): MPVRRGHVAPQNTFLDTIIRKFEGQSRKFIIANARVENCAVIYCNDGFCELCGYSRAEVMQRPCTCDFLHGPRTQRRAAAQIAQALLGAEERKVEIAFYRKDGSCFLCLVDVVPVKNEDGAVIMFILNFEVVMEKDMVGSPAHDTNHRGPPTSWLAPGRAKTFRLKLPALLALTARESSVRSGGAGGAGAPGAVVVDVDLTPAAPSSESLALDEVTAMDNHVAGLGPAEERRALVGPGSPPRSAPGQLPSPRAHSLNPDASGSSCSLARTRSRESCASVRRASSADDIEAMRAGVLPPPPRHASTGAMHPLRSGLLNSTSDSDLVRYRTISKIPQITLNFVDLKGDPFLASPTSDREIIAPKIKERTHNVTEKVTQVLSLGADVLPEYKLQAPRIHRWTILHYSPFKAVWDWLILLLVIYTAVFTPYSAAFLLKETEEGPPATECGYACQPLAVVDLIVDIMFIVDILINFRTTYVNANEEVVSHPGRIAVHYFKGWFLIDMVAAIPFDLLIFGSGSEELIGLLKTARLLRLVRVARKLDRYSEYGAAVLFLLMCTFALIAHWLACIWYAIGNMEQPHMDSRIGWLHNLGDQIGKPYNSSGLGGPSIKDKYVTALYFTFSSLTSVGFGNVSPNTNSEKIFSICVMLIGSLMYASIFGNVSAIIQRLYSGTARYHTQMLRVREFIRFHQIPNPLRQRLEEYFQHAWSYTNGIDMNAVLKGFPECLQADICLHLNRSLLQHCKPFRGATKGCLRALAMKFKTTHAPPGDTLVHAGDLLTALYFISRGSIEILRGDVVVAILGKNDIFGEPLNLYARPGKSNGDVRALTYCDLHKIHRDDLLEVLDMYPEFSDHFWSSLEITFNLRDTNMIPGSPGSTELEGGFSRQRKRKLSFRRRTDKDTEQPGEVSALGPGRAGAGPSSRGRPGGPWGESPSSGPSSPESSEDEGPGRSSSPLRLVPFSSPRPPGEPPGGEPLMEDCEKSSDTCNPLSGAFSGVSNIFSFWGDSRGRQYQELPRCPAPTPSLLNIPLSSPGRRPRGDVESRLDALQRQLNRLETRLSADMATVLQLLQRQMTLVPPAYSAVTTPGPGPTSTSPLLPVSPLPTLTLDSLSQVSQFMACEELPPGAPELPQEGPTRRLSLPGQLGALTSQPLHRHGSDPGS
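Also: peak tail current of the secondary pulse compared with the same well before compound.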

Structure (SMILES)	hERG current change (%, negative = inhibition) at 10uM [%]
Cc1cccc(CN2CCC(CNC(=O)Cn3ncc4c([nH]c5ccccc54)c3=O)CC2)c1	-23.1
OCc1nc2ccccc2n1CCCOc1ccc(Br)cc1	-36.8
CC(C)Cc1ccc(C(C)C(=O)Nc2ccc(O)cc2)cc1 (centres unmarked)	11.3
NC(=O)CCN1CCN(Cc2nc(C(c3ccccc3)c3ccccc3)no2)CC1	-25.6
Cc1ccc(NC(=O)CSc2ccc3nnc(-c4cccnc4)n3n2)cc1	-53.1
CC(=O)Nc1ccc(S(=O)(=O)NC2C3(C)CCC(C3)C2(C)C)cc1 (centres unmarked)	16.9
Cc1cc(NC(=O)Nc2ccc(Cl)c(Cl)c2)n(-c2ccccc2)n1	13.9
COc1ccc(C(=O)NCC(=O)N/N=C/C(C)=C/c2ccccc2)cc1OC	-1.63
Cc1onc(-c2c(F)cccc2Cl)c1C(=O)Nc1c(C)n(C)n(-c2ccccc2)c1=O	0.00478
Cc1cc(C)c(CN2CCN(Cc3ccc(C)o3)C(CCO)C2)c(-n2cccn2)c1 (centres unmarked)	-76.4
CS(=O)(=O)c1cccc(C(=O)N(CCc2ccccc2)Cc2cccs2)c1	-48.6
NS(=O)(=O)c1ccc2nc(NC(=O)Nc3ccc(F)cc3)sc2c1	6.61
Clc1ccccc1-c1nnc2sc(-c3ccco3)nn12	-21.8
COc1ccc(NC(=O)n2ncc3cc(Cl)ccc32)cc1OC	21.3
Cc1ccccc1-c1nc(CN2CCC(C(=O)N3CCN(c4ccccn4)CC3)CC2)c(C)o1	-62
COCc1cc(=O)[nH]c(Nc2nc3ccc(C)cc3o2)n1	-10.3
COc1ccccc1CNC(=O)C1(C)Oc2cccnc2NC1=O (centres unmarked)	9.69
Cc1ccc(-c2nn3c(C)nnc3c3ccccc23)cc1S(=O)(=O)NCc1ccccc1	-29.5
COc1ccc(S(=O)(=O)NCCc2cn3nc(C)c(C)nc3n2)cc1F	3.38
Cc1ccc(NC(=O)COC(=O)COc2cccc3c2OC(C)(C)C3)cc1C	-13.9
COC(=O)c1cc(-c2c(-c3ccc4c(c3)OCO4)noc2-c2ccsc2)cc([N+](=O)[O-])c1	10.7

Structure (SMILES)	hERG current change (%, negative = inhibition) at 10uM [%]
Cc1cccc(NC(=O)CCc2nnc3ccc(NCc4ccco4)nn23)n1	6.78
CCOC(=O)c1c(NC(=O)CN2CCN(C(=O)c3ccco3)CC2)sc2c1CCCC2	-8.72
CN(C)S(=O)(=O)n1cnc([C@H]2c3c(ncn3Cc3ccccc3)C[C@H]3COC(=O)[C@@H]32)c1	-4.15
CCCCn1c(SCC(=O)NCc2ccco2)nc2cc(S(N)(=O)=O)ccc21	-7.32
O=C(Nc1ccc2c(c1)OCCO2)C1CCN(C(=O)c2ccc(F)cc2)CC1	3.73
CN(CC(=O)Nc1ccc(S(=O)(=O)N2CCCC2)cc1)Cc1ccc(Cl)cc1Cl	10.8
Cc1ccc2c(c1)nnn2C1CCN(CC(=O)N2CCN(c3ccc(F)cc3)CC2)CC1	-70.3
O=C(CSc1ncnc2c1cnn2-c1ccccc1Cl)N1CCN(C(=O)c2ccco2)CC1	-65.7
CN(C)CCCNC(=O)c1cc(C(=O)c2c(Cl)cccc2Cl)c[nH]1	-9.62
CSCCC(NS(=O)(=O)c1ccccc1)C(=O)OCc1cc(=O)oc2cc(O)ccc12 (centres unmarked)	-57.3
CCCOc1ccccc1N/C(=N\S(=O)(=O)c1ccc(C)cc1)Nc1nc(C)cc(C)n1	26.1
Cc1ccc(/C=C(\NC(=O)c2ccccc2)C(=O)NCCN2CCOCC2)o1	-3.91
Br.Cc1ccc(C(=O)C(c2ccccc2)N2Cc3ccccc3C2=N)cc1 (centres unmarked)	-60.3
CCc1ccccc1NC(=O)CNC(=O)c1cc(C2CC2)nn1-c1ccccc1	-28.8
CCCCOC(=O)c1ccc(NC(=O)CSc2nncn2C)cc1	-4.57
COc1ccc(C(=O)Nc2ccccc2C(=O)N2CCCCCC2)cc1OC	-10.5
O=C(c1cc2ccccc2oc1=O)N(Cc1cccs1)Cc1cccs1	-14.4
O=[N+]([O-])c1ccc(O)c(NC(=S)Nc2ccccc2)c1	23.9
Cc1ccc(C(=O)NCCN2CCOCC2)cc1	12
O=C(Nc1ccccc1C(=O)O)c1ccc(NC(=O)c2ccc(Br)o2)cc1	11.7
COc1ccc(C(=O)Nc2ccc(Cl)c(Cl)c2)c(OC)n1	14.1

Structure (SMILES)	hERG current change (%, negative = inhibition) at 10uM [%]
O=C(CCc1nc2ccccc2c(=O)[nH]1)NNC(=O)COc1cccc(F)c1	-1.88
CCCNC(=O)C/C(C)=N/NC(=O)COc1ccc(C)cc1Br	-20.9
Cc1nc2scc(-c3ccccc3)c2c(=O)n1N	-1.43
N#CCCN1CCN(S(=O)(=O)c2ccc(S(=O)(=O)NC3CC3)cc2)CC1	-1.76
CCC(=O)c1ccc(N2CCN(C(=O)COc3ccccc3F)CC2)c(F)c1	-50.9
O=C(c1ccccc1)c1ccc(N=Nc2c(O)[nH]c(=O)[nH]c2=O)cc1	1.15
C/C=C/C(=O)N1CC2(CC(c3cccc(NC(=O)COc4ccc(Cl)cc4)c3)=NO2)C[C@@H]1C(N)=O (some centres unmarked)	-41.4
CCCCCCCCCC(=O)N/N=C(\C)c1cccnc1	9.29
CCN1CCN(c2c(C=O)c(Cl)nc3ccc(OC)cc23)CC1	-54.5
O=C(N/C(=C\c1ccc([N+](=O)[O-])cc1)C(=O)N1CCCCC1)c1ccc(Br)o1	-72
COc1ccc(Nc2cc(C)c3ccc(O)cc3n2)cc1	-58.4
COc1ccc2c(c1OC)C(=O)N(c1ncn[nH]1)C2	13.5
CCOC(=O)/C(=C/c1ccc(F)cc1)NC(C)=O	-7.91
COc1c(C)cc(C(=O)C2CCCN(C3CCOCC3)C2)cc1C (centres unmarked)	-15.2
Fc1ccc(C(CCNCc2ccccn2)c2ccc(Cl)cc2)cc1 (centres unmarked)	-77.5
CCn1cc(C(=O)N2CCOCC2)c(=O)c2cc(S(=O)(=O)N(C)C3CCCCC3)ccc21	0.899
CN(NC(=O)C(C)(C)C)c1nc(-c2ccccc2)nnc1C(F)(F)F	-4.05
CCCCn1c(O)c(C(CC)=NCc2cc(OC)cc(OC)c2)c(=O)[nH]c1=O	-13.8
CCn1nnc(NC(=O)c2ccc(Br)o2)n1	13.7
Cn1cc(CC(=O)N2CCN(c3ccccc3F)CC2)c2ccccc21	-9.66
CCOC(=O)c1ccc(NC(=S)NCCCN2CCCCC2)cc1	-42

Structure (SMILES)	hERG current change (%, negative = inhibition) at 10uM [%]
COc1cccc2c(=O)cc(C)n(CC(=O)Nc3ccc(C)c(C)c3)c12	-5.88
CCOC(=O)c1sc(=S)n(-c2cccc(OC)c2)c1N	-7.09
CN1CCOCCOc2ccccc2OCCOCC1	7.5
O=C(O)CCN1C(=O)c2ccc(Oc3ccc([N+](=O)[O-])cc3)cc2C1=O	4.85
NC(=O)c1oc2ccc(Cl)cc2c1NC(=O)CN1CCOCC1	-9.08
Nc1ncnc2c1ncn2C1O[C@H](CO)[C@@H](O)[C@@H]1O (some centres unmarked)	-8.74
Cc1ccc(-c2nc(CN3CCCCC3)cc(CN3CCCCC3)c2O)cc1.Cl	-62.5
CSCCC(NC(=O)COc1ccccc1)C(=O)OCC(=O)c1ccccc1 (centres unmarked)	4.14
COC(=O)c1ccc(NC(=O)C[n+]2ccccc2C)cc1.[Cl-]	10.1
CCCCOc1ccc(/C=C/C(=O)OCC(=O)N2CC(=O)Nc3ccccc32)cc1OCC	21.2
COc1ccccc1/C=C/CN1CCC(CO)(Cc2ccccc2)CC1	-37.9
CCN(CC)CCCNC(=O)c1cc2c(-c3ccc(Cl)cc3)nn(C)c2s1	-59.9
O=[N+]([O-])c1ccc(OCCCCCN2CCOCC2)cc1	-58.6
Cc1cccc(C(=O)NCC(=O)NC(C)c2ccc(-n3ccnc3)cc2)c1 (centres unmarked)	-68.5
COc1ccccc1C(=O)Nc1ccnn1C1CCN(C(=O)C(C)(C)C)CC1	-50.4
CCOC(=O)N1CCC(NC(=O)c2ccc(CS(=O)(=O)c3ccc(OC)cc3)o2)CC1	-33.4
CCCN(CCO)C1CCN(CCc2ccccc2)CC1	7.14
O=C(NC1CCCN(Cc2ccc(Cl)cc2)C1)c1ccoc1 (centres unmarked)	-50.1
Cc1cc(C)c(S(=O)(=O)N2CCCC(C(=O)NCc3cccnc3)C2)c(C)c1 (centres unmarked)	-27
CC1CCN(C(=O)c2ccc3c(c2)NC(=O)/C(=C/c2ccccc2)S3)CC1	11
